Measured values taken from PubChem BioAssay (EPA / NIEHS).
Inconclusive results are not listed. Calls of active or inactive are those of the source. The calls were made as follows, unless noted: active = hit-call score of the fitted dose curve at least 0.9, where 1 is the maximum; inconclusive = response in the unintended direction; inactive = score below 0.9.

How the values were obtained:
[1] = TOX21_p53_BLA_p2_viability: Viability Assessment in the Tox21 HCT-116 p53 Agonism Beta-lactamase Assay, Phase 2 (AID 2283591);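 also: compound exposure lasted 16 h at 37 °C; actives lower the ATP signal meaning cytotoxicity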
In short: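 HCT116 p53-bla cells, 4000/well, dosed after 5 h plating (217-fold dilution of DMSO stocks) and incubated 16 h at 37C. Viability taken as cellular ATP by CellTiter-Glo luminescence after 30 min RT; signal loss marks cytotoxicity.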

[2] = TOX21_p53_BLA_p3_viability: Viability Assessment in the Tox21 HCT-116 p53 Agonism Beta-lactamase Assay, Phase 3 (AID 2283593);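 also: cells exposed to compound for 16 h before reading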
In short: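 HCT116 cells, 4000/well, dosed 5 h after plating by pin transfer (217-fold dilution from DMSO stock) and incubated 16 h at 37C, 5% CO2. Viability read as ATP luminescence with CellTiter-Glo after 30 min at room temperature.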

[3] = target: Cellular tumor antigen p53 (Homo sapiens) (UniProt P04637); assay: TOX21_p53_BLA_p3_ratio: Tox21 HCT-116 p53 Agonism Beta-lactamase Assay, Ratio, Phase 3 (AID 2283596)
Chain of Cellular tumor antigen p53 (Homo sapiens) (P04637 whole entry, looked up): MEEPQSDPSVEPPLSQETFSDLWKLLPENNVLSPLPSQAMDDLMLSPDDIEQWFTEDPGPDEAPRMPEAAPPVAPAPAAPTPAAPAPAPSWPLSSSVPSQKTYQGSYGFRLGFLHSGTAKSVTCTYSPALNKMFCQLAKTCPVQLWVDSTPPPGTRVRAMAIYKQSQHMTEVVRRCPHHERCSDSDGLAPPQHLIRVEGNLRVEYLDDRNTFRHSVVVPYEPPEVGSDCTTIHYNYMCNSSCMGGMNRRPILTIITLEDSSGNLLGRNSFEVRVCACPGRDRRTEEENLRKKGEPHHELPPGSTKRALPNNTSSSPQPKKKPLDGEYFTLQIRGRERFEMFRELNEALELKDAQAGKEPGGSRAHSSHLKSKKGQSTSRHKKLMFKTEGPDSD
In short: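 HCT116 p53-bla cells (4000/well) given compound in DMSO (217-fold dilution) after 5 h, incubated 16 h at 37C. CCF4-AM substrate 2 h at room temperature; 460/530 nm emission ratio, gain fitted against DMSO.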

[4] = TOX21_p53_BLA_p4_viability: Viability Assessment in the Tox21 HCT-116 p53 Agonism Beta-lactamase Assay, Phase 4 (AID 2283597);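 also: hits lower the luminescence signal meaning cytotoxicity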
In short: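 Luminescent ATP readout (CellTiter-Glo, 30 min, room temperature) in the same wells as the p53 bla ratio. HCT116 cells were treated for 16 h at 37C with DMSO-dissolved compounds.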

[5] = TOX21_p53_BLA_p5_viability: Viability Assessment in the Tox21 HCT-116 p53 Agonism Beta-lactamase Assay, Phase 5 (AID 2283600)
In short: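 Seeded cells (4000/well) settle 5 h before compound addition. Plates then incubate 16 h at 37C, receive FRET substrate for 2 h, and finally CellTiter-Glo, with luminescence measured after a 30 min room-temperature incubation.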

[6] = target: Cellular tumor antigen p53 (Homo sapiens) (UniProt P04637); assay: TOX21_p53_BLA_p4_ratio: Tox21 HCT-116 p53 Agonism Beta-lactamase Assay, Ratio, Phase 4 (AID 2283601)
In short: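 HCT-116 p53 beta-lactamase reporter cells (4000/well) preincubated 5 h, then compound (217-fold dilution of DMSO stock) for 16 h at 37C. CCF4-AM substrate added 2 h at room temperature; 460/530 nm emission ratio fitted upward versus DMSO.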

[7] = target: Cellular tumor antigen p53 (Homo sapiens) (UniProt P04637); assay: TOX21_p53_BLA_p5_ratio: Tox21 HCT-116 p53 Agonism Beta-lactamase Assay, Ratio, Phase 5 (AID 2283599)
In short: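 HCT-116 p53-bla cells (4000/well) plated 5 h, dosed with compound (217-fold DMSO dilution) for 16 h at 37 C; CCF4-AM substrate 2 h at room temperature. Activity is the 460/530 nm emission ratio (405 nm excitation), fitted in gain-of-signal direction versus DMSO.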

[8] = CEETOX_H295R_MTT_cell_viability: Viability Assessment in the CeeTox HT-H295R MTT Assay (AID 2283718; active = hit-call score of the fitted dose curve at least 0.9, where 1 is the maximum; inactive = score below 0.9)
In short: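 Human H295R adrenal cells, prestimulated 48 h with 10 uM forskolin, were exposed 48 h to chemicals in 0.1% DMSO. Viability was measured in the same wells by MTT (0.5 mg/ml, 4 h, 37 C), absorbance 570/650 nm, as percent of controls.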

[9] = CEETOX_H295R_11DCORT_noMTC: CeeTox H295R High-throughput Steroidogenesis Assay for 11-Deoxycortisol (11DCORT), maximum tolerated concentration (MTC) filtered results only (AID 2283911; active = hit-call score of the fitted dose curve at least 0.9, where 1 is the maximum; inactive = score below 0.9); settings: actives raise or lower the signal
In short: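 Forskolin-primed (10 uM, 48 h) H295R adrenal cells are dosed for 48 h at 0.1% DMSO; medium 11-deoxycortisol is quantified by LC-MS/MS against a 7-point standard curve, with activity fitted in both directions versus DMSO.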

[10] = CEETOX_H295R_OHPREG_noMTC: CeeTox H295R High-throughput Steroidogenesis Assay for OH-Pregnenolone (OHPREG), maximum tolerated concentration (MTC) filtered results only (AID 2283912; active = hit-call score of the fitted dose curve at least 0.9, where 1 is the maximum; inactive = score below 0.9); settings: actives raise or lower the signal
In short: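 H295R cells prestimulated 48 h with 10 uM forskolin, then exposed 48 h to compound (0.1% DMSO). 17alpha-hydroxypregnenolone in medium measured by MTBE extraction and HPLC-MS/MS; bidirectional fit vs DMSO, concentrations not MTT/MTC-filtered.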

[11] = CEETOX_H295R_OHPROG_noMTC: CeeTox H295R High-throughput Steroidogenesis Assay for OH-Progesterone (OHPROG), maximum tolerated concentration (MTC) filtered results only (AID 2283914; active = hit-call score of the fitted dose curve at least 0.9, where 1 is the maximum; inactive = score below 0.9); settings: actives raise or lower the signal
In short: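 H295R cells prestimulated 48 h with 10 uM forskolin, then exposed 48 h to chemical (0.1% DMSO final). 17alpha-hydroxyprogesterone in medium quantified by HPLC-MS/MS after MTBE extraction; bidirectional fitting versus DMSO, concentrations not MTC-filtered.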

[12] = CEETOX_H295R_CORTISOL_noMTC: CeeTox H295R High-throughput Steroidogenesis Assay for Cortisol, maximum tolerated concentration (MTC) filtered results only (AID 2283916; active = hit-call score of the fitted dose curve at least 0.9, where 1 is the maximum; inactive = score below 0.9); settings: actives raise or lower the signal
In short: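 H295R human adrenal cells prestimulated 48 h with 10 uM forskolin, then exposed 48 h to chemical in 0.1% DMSO; cortisol in medium quantified by HPLC-MS/MS; bidirectional fit vs DMSO baseline, concentrations not MTT-filtered for MTC.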

[13] = CEETOX_H295R_CORTIC_noMTC: CeeTox H295R High-throughput Steroidogenesis Assay for Corticosterone (CORTIC), maximum tolerated concentration (MTC) filtered results only (AID 2283917; active = hit-call score of the fitted dose curve at least 0.9, where 1 is the maximum; inactive = score below 0.9); settings: actives raise or lower the signal
In short: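 H295R adrenal cells pre-stimulated 48 h with 10 uM forskolin, then exposed 48 h to chemical in 0.1% DMSO; corticosterone in medium quantified by HPLC-MS/MS, fitted bidirectionally versus DMSO without MTT-based concentration filtering.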

[14] = CEETOX_H295R_DOC_noMTC: CeeTox H295R High-throughput Steroidogenesis Assay for DOC, maximum tolerated concentration (MTC) filtered results only (AID 2283918; active = hit-call score of the fitted dose curve at least 0.9, where 1 is the maximum; inactive = score below 0.9); settings: actives raise or lower the signal
In short: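 H295R cells prestimulated 48 h with 10 uM forskolin, then exposed 48 h to chemical in 0.1% DMSO. 11-Deoxycorticosterone in medium measured by MTBE extraction and HPLC-MS/MS; bidirectional fit vs DMSO, no MTC filter.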

[15] = CEETOX_H295R_PROG_noMTC: CeeTox H295R High-throughput Steroidogenesis Assay for Progesterone (PROG), maximum tolerated concentration (MTC) filtered results only (AID 2283920; active = hit-call score of the fitted dose curve at least 0.9, where 1 is the maximum; inactive = score below 0.9); settings: actives raise or lower the signal
In short: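 H295R cells, prestimulated 48 h with 10 uM forskolin, exposed 48 h to chemical in 0.1% DMSO. Medium progesterone quantified by MTBE extraction and HPLC-MS/MS; bidirectional fit versus DMSO, concentrations not MTT-filtered.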

[16] = CCTE_Harrill_HTTr_Viability_MCF7: CCTE's 6-hour Cell Viability Assessment for the High-Throughput Transcriptomics (HTTr) Platform, in MCF-7 cells cultured in DMEM + 10% fetal bovine serum, Harrill Lab (AID 2284010; active = hit-call score of the fitted dose curve at least 0.9, where 1 is the maximum; inactive = score below 0.9)
In short: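 Cells were dosed with chemicals in an eight-point dilution series, imaged 6 hours later for propidium iodide uptake, and the endpoint was analyzed by bidirectional fitting against DMSO as negative control.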

[17] = CCTE_Harrill_HTTr_Apoptosis_MCF7: CCTE's 6-hour Apoptosis Assessment for the High-Throughput Transcriptomics (HTTr) Platform, in MCF-7 cells cultured in DMEM + 10% fetal bovine serum, Harrill Lab (AID 2284011; active = hit-call score of the fitted dose curve at least 0.9, where 1 is the maximum; inactive = score below 0.9)
In short: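 Apoptosis in MCF-7 cells grown in DMEM with 10% fetal bovine serum was scored after a six hour exposure by high content imaging of caspase-3/7 activation (CellEvent Caspase 3/7 Green), with DMSO serving as negative control and baseline.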

[18] = target: Thyroid hormone receptor alpha (Rattus norvegicus) + Thyroid hormone receptor beta (Rattus norvegicus) (UniProt P18113+P63059); assay: TOX21_TR_LUC_GH3_Antagonist_Followup: Tox21 GH3 Thyroid Hormone Receptor Antagonism Luciferase Follow-Up Assay (AID 2283942)
In short: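 Antagonist mode: GH3 cells seeded 1,500/well, compounds at 15 concentrations (92 uM to 5nM final) plus T3 at 1.0 nM final, 24 h at 37C. Luciferase read with ONE-Glo after 30 min at room temperature.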

THRA (gene 7067) = THRA (gene 7067) (UniProt P10827); assay: TOX21_TRA_COA_Antagonist_Followup_ratio: Tox21 Thyroid Hormone Receptor alpha Antagonism through Coactivator Recruitment Follow-Up Assay, Ratio (AID 2283953)
Chain of THRA (gene 7067) (P10827 whole entry, looked up, the tested form may be a part): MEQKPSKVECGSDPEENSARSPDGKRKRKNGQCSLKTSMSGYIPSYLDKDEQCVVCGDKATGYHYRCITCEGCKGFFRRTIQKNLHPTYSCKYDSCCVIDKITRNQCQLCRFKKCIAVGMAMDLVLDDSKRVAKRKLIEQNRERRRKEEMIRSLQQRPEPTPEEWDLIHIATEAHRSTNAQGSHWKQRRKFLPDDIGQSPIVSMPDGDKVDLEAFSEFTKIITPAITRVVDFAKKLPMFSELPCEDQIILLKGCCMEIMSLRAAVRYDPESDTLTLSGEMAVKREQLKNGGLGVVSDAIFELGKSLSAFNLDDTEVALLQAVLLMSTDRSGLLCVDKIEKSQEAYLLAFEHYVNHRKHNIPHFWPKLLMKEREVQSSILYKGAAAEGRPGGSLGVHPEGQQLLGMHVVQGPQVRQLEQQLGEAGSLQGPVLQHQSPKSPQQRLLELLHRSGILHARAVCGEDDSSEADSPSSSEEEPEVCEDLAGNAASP
In short: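 520:495 nm emission ratio (excitation 340 nm) reports fluorescein-SRC-2 peptide recruitment to GST-TRα LBD by TR-FRET with Tb anti-GST antibody. Values were normalized to DMSO (0%) and T3 control wells (100%); loss of signal indicated antagonism.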

THRB (gene 7068) [19] = target: THRB (gene 7068) (UniProt P10828); assay: TOX21_TRB_BLA_Antagonist_Followup_ratio: Tox21 Thyroid Hormone Receptor beta Antagonism Beta-lactamase (BLA) Follow-Up Assay, Ratio (AID 2283958)
Chain of THRB (gene 7068) (P10828 whole entry, looked up, the tested form may be a part): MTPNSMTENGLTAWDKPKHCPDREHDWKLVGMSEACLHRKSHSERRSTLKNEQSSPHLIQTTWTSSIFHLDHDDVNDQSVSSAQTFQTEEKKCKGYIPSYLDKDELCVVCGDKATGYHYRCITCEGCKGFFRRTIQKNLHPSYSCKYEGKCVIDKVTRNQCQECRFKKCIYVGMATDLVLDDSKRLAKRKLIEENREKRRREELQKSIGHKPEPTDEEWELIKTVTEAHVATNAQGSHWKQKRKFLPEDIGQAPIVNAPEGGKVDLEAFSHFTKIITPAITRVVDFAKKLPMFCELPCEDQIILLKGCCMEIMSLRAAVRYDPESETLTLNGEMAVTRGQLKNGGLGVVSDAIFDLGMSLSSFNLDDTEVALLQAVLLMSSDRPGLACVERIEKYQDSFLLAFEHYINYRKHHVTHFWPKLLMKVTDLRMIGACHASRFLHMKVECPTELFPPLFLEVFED
In short: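 HEK293T TRb-bla (GAL4 DBD + hTRβ LBD), 2% cs-FBS phenol red-free DMEM, 5 h attach; cpds 11-pt triplicate, 18 h 37C; CCF4-AM 2 h RT; 460/530 ratio vs DMSO; CellTiter-Glo viability same wells.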

[20] = TOX21_TRB_BLA_Antagonist_Followup_viability: Viability Assessment in the Tox21 Thyroid Hormone Receptor beta Antagonism Beta-lactamase (BLA) Follow-Up Assay (AID 2283961)
In short: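 In the same wells as the reporter read, cell health was gauged by CellTiter-Glo ATP luminescence, with signal loss indicating reduced viability. Cells had been exposed to test compounds for 18 h.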

THRB (gene 7068) [21] = target: THRB (gene 7068) (UniProt P10828); assay: TOX21_TRB_COA_Antagonist_Followup_ratio: Tox21 Thyroid Hormone Receptor beta Antagonism through Coactivator Recruitment Follow-Up Assay, Ratio (AID 2283967)
In short: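 Cell-free TR-FRET: GST-TRb LBD (5.0 nM) with fluorescein-SRC-2 peptide (200 nM) and Tb anti-GST antibody (2 nM), 0.10% BSA. 520:495 nm emission ratio normalized to DMSO (0%) and T3 (100%).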

[22] = TOX21_TR_RXR_BLA_Antagonist_Followup_viability: Viability Assessment in the Tox21 Thyroid Hormone Receptor beta Retinoid X Receptor alpha (RXRa) Antagonism Beta-lactamase (BLA) Follow-Up Assay (AID 2283979)
In short: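 RXRa-bla HEK293T cells (2,500/well, phenol red-free DMEM, 2% charcoal-stripped FBS) were attached 5 h, then exposed to compounds at 11 concentrations in triplicate for 16 h at 37C. Viability measured by CellTiter-Glo ATP luminescence, bidirectional fitting versus DMSO.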

Measured: AC50

Nc1ccc(NC(=O)c2ccc(N)cc2)cc1
inactive: [1] | [2] | [3] | [4] | [5] | [6]

CC(C)(C(=O)c1cccnc1)c1cccnc1
active: [9] 35.3 µM | [10] 36.9 µM | [11] 29.1 µM | [12] 1.56 µM | [13] 0.13 µM
inactive: [1] | [2] | [3] | [4] | [7] | [6] | [8] | [14] | [15] | [16] | [17]

CCCC(=O)CC
inactive: [1] | [2] | [3] | [4] | [5] | [6]

CC(C)OC(=O)c1cc2c(OCC(O)CNC(C)(C)C)cccc2[nH]1 (configuration not stated)
inactive: [1] | [2] | [3] | [4] | [5]

CC(=O)OC(C)=O
inactive: [1] | [2] | [3] | [7] | [5]

COC(=O)[C@H]1[C@H]2C[C@@H]3c4[nH]c5cc(OC)ccc5c4CCN3C[C@H]2C[C@@H](OC(=O)COc2ccc(OC)cc2)[C@@H]1OC
inactive: [1] | [2] | [3] | [7] | [5] | [6]

CC(=O)Oc1ccc([N+](=O)[O-])cc1CCl
inactive: [1] | [2] | [7]
active: [3] 73.1 µM

CC(COC(=O)c1ccccc1)OC(=O)c1ccccc1 (configuration not stated)
inactive: [1] | [2] | [3] | [7] | [5] | [6]

COc1ccccc1OCC(O)CN1CCN(CC(=O)Nc2c(C)cccc2C)CC1 (configuration not stated)
inactive: [1] | [2] | [3] | [4] | [6]

Cc1cccc(C)c1NC(=O)CN1CCN(CCCC(c2ccc(F)cc2)c2ccc(F)cc2)CC1
inactive: [1] | [2] | [3] | [4] | [6]

CC1(C)S[C@@H]2[C@H](N3C(=O)C(c4ccccc4)NC3(C)C)C(=O)N2[C@H]1C(=O)O (some centres not stated)
inactive: [1] | [2] | [3] | [4] | [5]

CC(C(=O)O)c1ccc(N2Cc3ccccc3C2=O)cc1 (configuration not stated)
inactive: [1] | [2] | [3] | [4] | [5] | [6] | [18] | THRA (gene 7067) | THRB (gene 7068) [19] | [20] | THRB (gene 7068) [21] | [22]

CO[C@@H]1[C@@H](O[C@@H]2O[C@H](C)[C@@H](O[C@H]3C[C@@](C)(O)[C@@H](O)[C@H](C)O3)[C@H](N(C)C)[C@H]2O)[C@@H](CC=O)C[C@@H](C)[C@@H](O[C@@H]2CC[C@H](N(C)C)[C@@H](C)O2)/C=C/C=C/C[C@@H](C)OC(=O)C[C@H]1OC(C)=O
inactive: [1] | [2] | [3] | [4] | [7] | [6]
